These results are taken from PubChem BioAssay (EPA / NIEHS).

Broadly, the AC50 is the concentration at which the activity in the assay is half-maximal.

Structures are written as SMILES. Results filed as inconclusive are left out. Calls of active or inactive are those of the source. Rule for the calls, unless noted: active = hit-call score of the fitted dose curve at least 0.9, where 1 is the maximum; inactive = score below 0.9.

The target of assay [1] is human Retinoid X Receptor beta (RXRb), RXRB (gene 6257) (UniProt P28702). Briefly: ATG_RXRb_TRANS: Attagene TRANS-FACTORIAL HepG2 Assay for human Retinoid X Receptor beta (RXRb) (AID 2283013; active = hit-call score of the fitted dose curve at least 0.9, where 1 is the maximum). The procedure, abridged:
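After a 24 h incubation with test chemical, transfected HepG2 cells carrying NR-Gal4 fusions and GAL4-UAS reporter transcription units yield RNA whose reporter cDNA is FAM-labelled, HpaI-cut and sized by capillary electrophoresis; increases over DMSO are scored.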

Read-out in assay [2]: E-selectin (Homo sapiens) (UniProt P16581)
Briefly: BSK_3C_Eselectin: BioMAP Diversity Plus: 3C Assay for Eselectin Biomarker Activity (AID 2283015).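 For outcome: cell surface E-selectin protein quantified by ELISA 24 h after dosing.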 To be noted: primary human endothelial cells (HUVEC); actives raise or lower the signal. In short, it runs like this:
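HUVEC, 3C stimulation; compound exposure 24 h; E-selectin by ELISA; gain- or loss-of-signal fitted bidirectionally vs DMSO baseline.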

Read-out in assay [3]: Interleukin-1 alpha (IL1a), IL1A (gene 3552)
Put plainly: BSK_BE3C_IL1a: BioMAP Diversity Plus: BE3C Assay for Interleukin-1 alpha (IL1a) Biomarker Activity (AID 2283016). To be noted: primary human bronchial epithelial cells; actives raise or lower the signal. The procedure, abridged:
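Measured in human lung primary bronchial epithelial cells: IL-1a by ELISA at 24 h after dosing, with bidirectional fitting against DMSO.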

Read-out in assay [4]: Monocyte Chemoattractant Protein-1 (MCP1), CCL2 (gene 6347)
Put plainly: BSK_3C_MCP1: BioMAP Diversity Plus: 3C Assay for Monocyte Chemoattractant Protein-1 (MCP1) Biomarker Activity (AID 2283017). The settings on record: primary human endothelial cells (HUVEC); actives raise or lower the signal. The procedure, abridged:
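HUVEC, 3C system; 24 h chemical exposure; MCP-1 by ELISA; bidirectional curve fit vs DMSO baseline.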

Read-out in assay [5]: Monocyte Chemoattractant Protein-1 (MCP1), CCL2 (gene 6347)
Briefly: BSK_4H_MCP1: BioMAP Diversity Plus: 4H Assay for Monocyte Chemoattractant Protein-1 (MCP1) Biomarker Activity (AID 2283018). To be noted: primary human endothelial cells (HUVEC); actives raise or lower the signal. In short, it runs like this: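 Primary human umbilical vein endothelium is exposed to chemical for 24 h before MCP-1 is assayed by ELISA. Concentration-response fitted bidirectionally relative to DMSO.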

Read-out in assay [6]: Human Leukocyte Antigen - DR isotype (HLADR), HLA-DRA (gene 3122)
Put plainly: BSK_3C_HLADR: BioMAP Diversity Plus: 3C Assay for Human Leukocyte Antigen - DR isotype (HLADR) Biomarker Activity (AID 2283019).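 For outcome: ELISA of cell-surface HLA-DR on HUVEC 24 h after dosing.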 The settings on record: primary human endothelial cells (HUVEC); actives raise or lower the signal. The procedure, abridged: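 HUVEC, 3C stimulation, 24 h post-dose; HLA-DR by ELISA; bidirectional curve fit vs DMSO baseline; gain or loss of signal scored.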

Read-out in assay [7]: Interleukin-8 (IL8), CXCL8 (gene 3576)
Put plainly: BSK_3C_IL8: BioMAP Diversity Plus: 3C Assay for Interleukin-8 (IL8) Biomarker Activity (AID 2283020). The settings on record: primary human endothelial cells (HUVEC); actives raise or lower the signal. The procedure, abridged:
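Using DMSO-treated wells as the baseline, bidirectional curve fitting was applied to ELISA-measured IL-8 from human umbilical vein endothelial cultures sampled 24 h after compound addition.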

Read-out in assay [8]: Monokine induced gamma interferon (MIG), CXCL9 (gene 4283)
Briefly: BSK_3C_MIG: BioMAP Diversity Plus: 3C Assay for Monokine induced gamma interferon (MIG) Biomarker Activity (AID 2283021).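 For AC50: MIG protein level measured by immunoassay in the treated endothelial cultures.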 To be noted: primary human endothelial cells (HUVEC); actives raise or lower the signal. In short, it runs like this:
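ELISA-measured MIG in dosed HUVEC 3C cultures at 24 h, analysed by bidirectional fitting with DMSO defining baseline activity.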

The target of assay [9] is human Thyroid Receptor alpha (THRa1), THRA (gene 7067) (UniProt P10827). Briefly: ATG_THRa1_TRANS: Attagene TRANS-FACTORIAL HepG2 Assay for human Thyroid Receptor alpha (THRa1) (AID 2283014; active = hit-call score of the fitted dose curve at least 0.9, where 1 is the maximum). In short, it runs like this:
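Transient HepG2 transfection, NR-Gal4 chimera driving GAL4-UAS reporters; 24 h compound exposure; total RNA, oligo(dT) RT, PCR, fluorescent primer extension, capillary electrophoresis. Upward direction vs DMSO control.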

Chain of human Retinoid X Receptor beta (RXRb), RXRB (gene 6257) (P28702 whole entry, looked up, the tested form may be a part): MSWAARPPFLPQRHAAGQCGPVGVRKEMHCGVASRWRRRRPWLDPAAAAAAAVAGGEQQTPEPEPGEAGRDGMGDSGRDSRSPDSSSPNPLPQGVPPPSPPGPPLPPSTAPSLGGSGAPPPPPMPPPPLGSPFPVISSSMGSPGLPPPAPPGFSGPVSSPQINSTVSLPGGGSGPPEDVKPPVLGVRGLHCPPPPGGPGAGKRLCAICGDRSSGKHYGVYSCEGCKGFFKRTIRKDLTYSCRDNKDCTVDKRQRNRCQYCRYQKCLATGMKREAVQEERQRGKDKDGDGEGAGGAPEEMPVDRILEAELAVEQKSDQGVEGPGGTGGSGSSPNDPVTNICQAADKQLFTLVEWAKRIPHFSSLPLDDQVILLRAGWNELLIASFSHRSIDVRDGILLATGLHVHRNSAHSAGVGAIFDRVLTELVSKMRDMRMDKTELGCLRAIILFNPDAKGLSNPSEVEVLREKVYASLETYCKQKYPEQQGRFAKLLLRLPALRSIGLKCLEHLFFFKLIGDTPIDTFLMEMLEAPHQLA
Chain of E-selectin (Homo sapiens) (P16581 whole entry, looked up): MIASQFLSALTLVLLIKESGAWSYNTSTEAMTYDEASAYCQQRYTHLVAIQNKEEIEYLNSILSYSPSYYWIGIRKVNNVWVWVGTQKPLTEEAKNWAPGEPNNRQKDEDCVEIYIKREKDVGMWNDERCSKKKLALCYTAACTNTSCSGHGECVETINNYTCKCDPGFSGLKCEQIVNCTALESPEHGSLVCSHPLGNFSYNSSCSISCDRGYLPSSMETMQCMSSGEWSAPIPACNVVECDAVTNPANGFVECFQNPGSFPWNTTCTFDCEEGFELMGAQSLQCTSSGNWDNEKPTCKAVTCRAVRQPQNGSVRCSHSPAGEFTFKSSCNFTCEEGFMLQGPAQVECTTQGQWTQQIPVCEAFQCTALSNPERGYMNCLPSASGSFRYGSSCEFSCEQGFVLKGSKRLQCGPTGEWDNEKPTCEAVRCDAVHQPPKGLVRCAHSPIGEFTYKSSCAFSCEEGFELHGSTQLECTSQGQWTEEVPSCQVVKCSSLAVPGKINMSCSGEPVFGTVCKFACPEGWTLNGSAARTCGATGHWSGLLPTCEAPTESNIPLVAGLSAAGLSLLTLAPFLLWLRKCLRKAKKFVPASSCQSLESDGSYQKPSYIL
Chain of human Thyroid Receptor alpha (THRa1), THRA (gene 7067) (P10827 whole entry, looked up, the tested form may be a part): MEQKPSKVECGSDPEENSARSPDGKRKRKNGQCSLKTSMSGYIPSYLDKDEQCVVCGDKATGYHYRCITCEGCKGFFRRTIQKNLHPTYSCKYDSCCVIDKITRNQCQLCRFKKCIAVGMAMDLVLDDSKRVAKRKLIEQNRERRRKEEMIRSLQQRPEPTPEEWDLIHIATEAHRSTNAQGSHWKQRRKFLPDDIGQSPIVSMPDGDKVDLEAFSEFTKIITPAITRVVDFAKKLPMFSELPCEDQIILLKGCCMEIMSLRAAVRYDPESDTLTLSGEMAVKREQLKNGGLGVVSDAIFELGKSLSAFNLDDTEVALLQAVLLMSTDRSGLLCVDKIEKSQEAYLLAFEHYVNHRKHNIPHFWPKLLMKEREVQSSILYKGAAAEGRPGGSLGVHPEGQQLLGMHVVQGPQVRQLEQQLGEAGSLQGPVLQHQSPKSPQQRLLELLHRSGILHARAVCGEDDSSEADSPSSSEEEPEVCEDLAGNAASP

Consider `CC(C)=CCC/C(C)=C/CO`, for which the outcome in assay [1], in assay [2], in assay [3], in assay [4], in assay [5] and in [6] was inactive. The outcome in assay [7] and in assay [8] was inactive.

For the molecule `COc1ccc2sc(C(=O)Nc3nnn[nH]3)c(OC(C)C)c2c1`, the molecule was called inactive in assay [1]. The AC50 in [2] is 19.9 µM (active); in assay [3] it was 12.2 µM (active); in assay [4] it was 12.3 µM (active); in [5], 26.9 µM (active); in assay [6] it was 7.28 µM (active); in assay [7], 17.9 µM (active). In assay [8], the concentration at half-maximal activity (AC50) was 16.1 µM (active).

`O=P(OC(CCl)CCl)(OC(CCl)CCl)OC(CCl)CCl`: the AC50 in assay [1] is 26 µM (active). For the same molecule, the result in assay [9], in [2], in assay [3], in [4], in assay [5] and in [6] was inactive. Moreover, the result in [7] and in [8] was inactive.

On to `CCCC(=O)OCC`, for which the outcome in assay [1], in assay [2], in assay [3], in assay [4], in assay [5] and in assay [6] was inactive. In addition, the result in [7] and in [8] was inactive.

`CCCCC(CC)COC(=O)CCCCCCCCC(=O)OCC(CC)CCCC` (stereo not given): the molecule was classed as inactive in assay [1], in [2], in [3], in assay [4], in assay [5] and in assay [6]. The result in [7] and in assay [8] was inactive.

Regarding `O=C(OC[C@H]1O[C@@H](OC(=O)c2cc(O)c(O)c(OC(=O)c3cc(O)c(O)c(O)c3)c2)[C@H](OC(=O)c2cc(O)c(O)c(OC(=O)c3cc(O)c(O)c(O)c3)c2)[C@@H](OC(=O)c2cc(O)c(O)c(OC(=O)c3cc(O)c(O)c(O)c3)c2)[C@@H]1OC(=O)c1cc(O)c(O)c(OC(=O)c2cc(O)c(O)c(O)c2)c1)c1cc(O)c(O)c(OC(=O)c2cc(O)c(O)c(O)c2)c1`, the molecule was classed as inactive in [1], in assay [9], in assay [2], in [7] and in assay [8]. The AC50 is 7.85 µM (active) in assay [3], 9.09 µM (active) in assay [4], 6.1 µM (active) in assay [5] and 9.13 µM (active) in assay [6].

Regarding `Cc1c(-c2cccnc2)c2ccccc2n1CCCCC(=O)O`, the molecule was called inactive in assay [1], in [2], in assay [3], in [4], in [5] and in [6]. Also, the result in assay [7] and in assay [8] was inactive.

Turning to `O=C(NS(=O)(=O)/C=C/c1ccccc1)c1ccc(F)cc1Cl`, the molecule was classed as inactive in assay [1], in assay [9], in assay [2], in assay [3], in assay [4] and in assay [5]. Further, the outcome in assay [6], in assay [7] and in assay [8] was inactive.

Turning to `CC1(C)C(=O)N(Br)C(=O)N1Br`, the call in assay [1], in assay [2], in [3], in assay [4], in [5] and in assay [6] was inactive. The result in assay [7] and in [8] was inactive.

As for `CC(=O)OC[C@H]1O[C@@](COC(C)=O)(O[C@H]2O[C@H](COC(C)=O)[C@@H](OC(C)=O)[C@H](OC(C)=O)[C@H]2OC(C)=O)[C@@H](OC(C)=O)[C@@H]1OC(C)=O`, the outcome in [1], in [2], in assay [3], in assay [4], in assay [5] and in assay [6] was inactive. The result in [7] and in assay [8] was inactive.

As for `CC(C)CCCCCCCOC(=O)CCCCC(=O)OCCCCCCCC(C)C`, the AC50 in [1] is 100 µM (active). The outcome in [2], in [3], in [4], in assay [5], in assay [6] and in assay [7] was inactive. The outcome in assay [8] was inactive.

As for `COCCOc1cc2cc(C(=O)NC3CCN(C(C)C)CC3)n(CC(=O)Nc3ccc(Cl)cn3)c2cn1`, the molecule was called inactive in [1], in assay [2], in assay [3], in assay [4], in assay [5] and in assay [6]. Moreover, the result in [7] and in assay [8] was inactive.

In the case of `Cc1ccc(S(=O)(=O)O)cc1C`, the molecule was called inactive in [1], in [2], in assay [3], in assay [4], in assay [5] and in assay [6]. Besides, the outcome in assay [7] and in assay [8] was inactive.

Take `O=C(O)c1cc(N=Nc2ccc(S(=O)(=O)Nc3ccccn3)cc2)ccc1O`: the outcome in assay [1], in [2], in assay [3], in assay [4], in assay [5] and in assay [6] was inactive. Moreover, the outcome in assay [7] and in assay [8] was inactive.

On to `C1=CCCC=CCCC=CCC1`, for which the AC50 in [1] was 63.5 µM (active). Also, the outcome in assay [2], in [3], in [4], in [5], in assay [6] and in [7] was inactive. In assay [8], the outcome was inactive.

In the case of `C[C@](N)(Cc1ccc(O)c(O)c1)C(=O)O`, the result in [1], in assay [9], in assay [2], in assay [3], in assay [4] and in assay [5] was inactive. In addition, the outcome in [6], in assay [7] and in [8] was inactive.

In the case of `Cn1c(=O)c2c(ncn2C)n(C)c1=O`, the call in assay [1], in [2], in [3], in assay [4], in [5] and in assay [6] was inactive. Moreover, the outcome in assay [7] and in assay [8] was inactive.

On to `COC(=O)CC(=O)OC`, for which the result in [2], in assay [3], in assay [4], in assay [5], in assay [6] and in [7] was inactive. Moreover, the outcome in assay [8] was inactive.

`CNCc1ccc(NC(=O)c2c[nH]c3c2C(=O)CCC3)cc1`: the outcome in [9], in assay [2], in assay [3], in assay [4], in [5] and in [6] was inactive. Moreover, the outcome in [7] and in assay [8] was inactive.

On to `Cc1ccc(C)c(O)c1`, for which the outcome in assay [2], in [3], in [4], in assay [5], in assay [6] and in assay [7] was inactive. In [8], the result was inactive.

`O=c1n(CC2CO2)c(=O)n(CC2CO2)c(=O)n1CC1CO1` (stereo not given): the molecule was classed as inactive in [9], in [3], in [5] and in assay [8]. For the same molecule, the AC50 in [2] is 16.1 µM (active); in assay [4], 20 µM (active); in assay [6], 21.5 µM (active); in [7] it was 13.2 µM (active).

Regarding `O=C(O)c1cccc(N(Cc2cccnc2)c2ccc(OC(F)F)c(OC(F)F)c2)c1`, the outcome in assay [2], in assay [3], in [4], in assay [5], in [7] and in assay [8] was inactive. The half-maximal activity concentration (AC50) in [6] is 9.02 µM (active).

As for `CCCCCCc1ccc(O)cc1O`, the AC50 in assay [1] was 24.2 µM (active); in assay [2], 30.8 µM (active); in assay [3], 33 µM (active); in [4], 32.5 µM (active); in assay [5], 16.2 µM (active); in assay [6] it was 39 µM (active). Also, the figures for the AC50 in assay [7] and in assay [8] were 32.4 µM (active) and 3.97 µM (active), respectively.
